Screening results as filed in PubChem.
rRNA inh HTS: reduced GFP signal of wild-type E. coli, primary screen, bacterial rRNA inhibitor project, GFP/RFP fluorescence, OD600, single point. E. coli WT GFP vs humanized-ribosome RFP mutants, 24 h; active compounds read low; DMSO median 0, no signal -100. GFP signal change (wild-type ribosome), % (no concentration beside the values). actives 1.6% (n = 350,000). AID 720706, 2013;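 active = significant combined selectivity score with lowered wild-type GFP, culture density cut under 30%, mutant RFP and density less affected; inactive = any of these conditions unmet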
EWS-Fli block: EWS/Fli-driven NR0B1 reporter inhibitors, primary screen, A673 cells, NR0B1 luciferase, luminescence, MLPCN library | viability-normalised | inhibition, % at 12.6 µM | AID 651661, 2012 | actives 0.67% (n = 350,000);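 active = mean inhibition of at least 50% after viability correction, with every replicate also passing that limit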;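 note: firefly luciferase signal divided by Alamar Blue viability fluorescence both relative to DMSO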
SIRT5 block: SIRT5 desuccinylase inhibitors, primary screen, biochemical, fluorescence imaging, single point, set 5 | Purified SirT5, succinyl-peptide AMC, trypsin-coupled fluorescence | actives 1.1% (n = 330,000) | inhibition, % at 15 µM | NAD-dependent protein deacylase sirtuin-5, mitochondrial (Homo sapiens), Q9NXA8 | AID 652115, 2013; in the data active = inhibition above about 15%
Target sequence (Q9NXA8 whole entry, looked up): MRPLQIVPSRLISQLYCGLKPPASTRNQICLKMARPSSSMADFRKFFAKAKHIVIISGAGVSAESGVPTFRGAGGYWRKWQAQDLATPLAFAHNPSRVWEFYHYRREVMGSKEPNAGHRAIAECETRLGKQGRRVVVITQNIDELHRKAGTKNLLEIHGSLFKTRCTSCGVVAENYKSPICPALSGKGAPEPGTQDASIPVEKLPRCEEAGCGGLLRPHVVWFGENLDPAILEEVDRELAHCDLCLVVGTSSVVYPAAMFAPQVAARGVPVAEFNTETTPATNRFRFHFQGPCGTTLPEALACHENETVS
PGC1a acetyl inh: inhibitors of PGC1a acetylation signal, primary screen, cell-based, U2OS, AlphaScreen, inhibitor mode. inhibition, % at 15.6 µM. AlphaScreen anti-acetyl-lysine; with virally co-expressed GCN5 acetyltransferase. actives 0.17% (n = 350,000);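 active = every replicate shows inhibition of at least 40%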
LGR2 inh: inhibitors of bursicon-induced LGR2 CRE-luciferase signal, primary screen, cell-based, HEK293, CRE-luciferase reporter, bursicon stimulation; Drosophila bursicon receptor LGR2 (rickets); bursicon-stimulated, 4 h; inhibition, % at 9.99 µM; actives 0.35% (n = 380,000);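 active = drop in luminescence signal, shown as inhibition above about 50% in the replicate tests, limit read from the data, passing the limit was not always enough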;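 note: agonist challenge used bursicon conditioned medium at about half maximal strength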
PAX8 inh HTS: inhibitors of PAX8-driven TPO luciferase reporter, primary screen, RMG-I cells, single concentration | SteadyGlo, 24 h | inhibition, % at 12.6 µM | actives 1.2% (n = 360,000) | AID 652154, 2013;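 active = mean replicate inhibition at least 60% with every replicate also reaching 60%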;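 note: luciferase light reporting Pax8 driven TPO promoter activity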
Numbers stand for hits; . = inactive; / = not tested or not shown. The list is not random: actives were taken first. Their share in the collection is about 3.4%.

SMILES | rRNA inh HTS | EWS-Fli block | SIRT5 block | PGC1a acetyl inh | LGR2 inh | PAX8 inh HTS
Cn1cccc1-c1cc(C(=O)N/N=C/c2ccc(F)cc2)[nH]n1 | . | . | . | . | . | .
Cc1[nH]c2ccccc2c1/C=N/NC(=O)Nc1ccccc1 | -20.1 | . | . | . | . | .
O=C(C[C@@H]1CC[C@H]2[C@@H](COC[C@@H](O)CN2Cc2ccc3c(c2)OCO3)O1)Nc1ccc(-c2ccccc2)cc1 | . | . | / | . | . | .
O=C(C1CC1)N1[C@H](CO)[C@@H]2c3ccccc3N(S(=O)(=O)c3ccc(F)cc3)C[C@@H]21 | . | . | . | . | . | .
NNC(=O)c1ccc(CSc2cccc3cccnc23)cc1 | . | . | . | . | / | .
COc1ccccc1/C=C1\SC(=S)N(CCC(=O)N2CCCCC2CCO)C1=O (centres undefined) | . | . | . | . | . | .
CS(=O)(=O)Nc1ccc2c(c1)[C@H]1C[C@@H](CC(=O)NCc3ccc(-c4ccccc4)cc3)O[C@@H](CO)[C@H]1O2 | . | . | / | . | . | .
C[C@H](CO)N1C[C@H](C)[C@@H](CN(C)C(=O)c2cc(-c3ccccc3)on2)OCc2cnnn2CCCC1=O | . | . | . | . | . | .
C[C@H](CO)N1C[C@H](C)[C@@H](CN(C)C(=O)NC2CCCCC2)Oc2ccc(NC(=O)Nc3ccc4c(c3)OCO4)cc2CC1=O | . | . | . | . | . | .
C[C@H]1CN([C@@H](C)CO)C(=O)c2cc(NC(=O)Nc3ccc(C(F)(F)F)cc3)ccc2O[C@H]1CN(C)S(=O)(=O)c1ccc(Cl)cc1 | . | . | 23.2 | . | . | /
Cc1ccc(S(=O)(=O)Nc2ccc3c(c2)C(=O)N([C@@H](C)CO)C[C@@H](C)[C@@H](CN(C)C(=O)NC2CCCCC2)O3)cc1 | . | . | . | . | . | .
C[C@@H]1CCCCO[C@@H](CN(C)C(=O)Nc2ccc(C(F)(F)F)cc2)[C@H](C)CN([C@@H](C)CO)C(=O)c2cc(NS(=O)(=O)c3ccc(Cl)cc3)ccc2O1 | . | . | 19.2 | . | . | 69.0
Cc1ccc(S(=O)(=O)Nc2ccc3c(c2)C(=O)N([C@@H](C)CO)C[C@H](C)[C@@H](CN(C)S(=O)(=O)c2ccc(C)cc2)OCCCC[C@H](C)O3)cc1 | . | . | . | . | . | 61
O=S1(=O)CC(N2CCC(c3ccccc3)CC2)CN1Cc1ccccc1 (centres undefined) | . | . | 37 | . | . | .
Nc1c(N(CCC2=CCCCC2)C(=O)Cc2ccc(F)cc2)c(=O)[nH]c(=O)n1Cc1ccccc1 | . | . | . | / | . | .
C[C@@H]1CN([C@@H](C)CO)C(=O)c2cc(NC(=O)Nc3ccc(C(F)(F)F)cc3)ccc2O[C@@H]1CN(C)S(=O)(=O)c1ccc(Cl)cc1 | . | . | . | . | . | /
C[C@@H]1CCCCO[C@H](CN(C)Cc2ccc3c(c2)OCO3)[C@@H](C)CN([C@@H](C)CO)C(=O)c2cc(NC(=O)Nc3ccc(C(F)(F)F)cc3)ccc2O1 | / | 69 | . | 53 | / | 101
CN(Cc1c(F)cccc1Cl)C(=O)c1ccc(NS(=O)(=O)c2ccc3[nH]c(=O)[nH]c3c2)cc1 | -22 | . | . | / | . | .
O=C(c1ccccc1)N1N=C(c2cccs2)CC1c1ccccc1O (centres undefined) | . | . | . | . | . | .
Cc1cccc(C(=O)Nc2ccc(C(=O)/C=C/c3cccnc3)cc2)c1 | / | / | / | 54 | . | .
CO[C@H]1CN(C)C(=O)c2cc(NS(=O)(=O)c3cn(C)cn3)ccc2OC[C@@H](C)N(C)C[C@@H]1C | . | . | / | . | . | .
Cc1ccc(NC(=O)O/N=C/c2c(C)nn(C(C)(C)C)c2C)cc1Cl | . | 76 | . | / | 99 | .
Nc1cc2nsnc2cc1Br | / | / | / | 60 | / | /
COc1cccc(-c2ccc([C@@H]3[C@H](C#N)N(C(=O)Cc4ccccc4)[C@H]3CO)cc2)c1 | . | . | . | . | . | .
NS(=O)(=O)c1ccc(Sc2nc3ccccc3s2)c([N+](=O)[O-])c1 | -25 | . | . | . | / | 78
CCC(=O)N/N=C/c1ccc(-c2ccc([N+](=O)[O-])cc2)o1 | . | . | . | . | . | .
COc1ccc(NC(=O)N[C@H]2CC[C@@H](CCn3cc(-c4ccccn4)nn3)O[C@H]2CO)cc1 | . | . | . | . | . | .
O=C(C[C@H]1C[C@@H]2c3cc(NS(=O)(=O)c4ccc(F)cc4)ccc3O[C@@H]2[C@@H](CO)O1)NCc1ccc(-c2ccccc2)cc1 | . | . | 17.0 | . | . | 84.2
O=C(NNc1ccc([N+](=O)[O-])cc1)Nc1ccccc1 | . | . | . | . | . | .
